The whole screen tested about 2,300 compounds, of which about 1,400 (61%) were called active. Not shown: some 29% with an inconclusive outcome. Calls follow the shape of the dose curve; as a rule, active = well fitted inhibition curve with a large enough effect; inconclusive = small, poorly fitted or top-dose-only effect, or effect the other way; inactive = no such curve, though single readings can be large or run the other way. The set was probably picked from earlier hits. Some of the results follow. Square brackets hold non-standard residues; d marks the D form. Peptide text beside a SMILES is read from it. * marks the point of attachment. ξ: configuration not given here. ξF = NC(Cc1ccccc1)C(=O)O; Cbz = O=C(OCc1ccccc1)*
Potency is read from the fitted curve at half-maximal effect.

A short description of the test: Confirmation screen for delayed death inhibitors of the malarial parasite plastid, 96 hour incubation. Also: nearly all actives have a fitted effect of over 60% in size. To be noted: P. falciparum luciferase growth in erythrocytes; series mostly up to 28.7 µM. Summed up: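 Erythrocytes infected with luciferase-expressing P. falciparum (2% hematocrit, 0.1% parasitemia final) in RPMI 1640 with 0.5% Albumax, exposed to compounds 96 h at 37 C, 5% CO2. Growth inhibition read as decreased luciferase luminescence.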
In the case of `O=C(C[n+]1cc(Br)cc2ccccc21)c1ccccc1`, the Potency was 5.01 µM (active).
The same measure for `Cc1ccc(-n2c(-c3ccc(Cl)cc3)c[n+]3c2CCC3)cc1`: 0.0398 µM (active); for `NC1=NC[C@@H](Cc2ccc(O)cc2)N1CCc1cccc(F)c1`: 3.98 µM (active); for `COc1cc(OC)cc(C(=O)Nc2ccc3c(c2)CCCN3C(=O)c2cccs2)c1`: 11.2 µM (active).
As to `CCOC(=O)[C@H]1[C@H]2COc3cc(OC)ccc3[C@@H]2N2C(=O)N(c3ccc(Cl)cc3)C(=O)[C@@]12C`, the Potency entry is “inactive”.
The same measure for `O=C(CCN1C(=O)C2CC=C(Cl)CC2C1=O)NCc1ccccc1` (stereo not given): “inactive”; for `CCC1CCCCN1CCCNC(=O)c1ccc(CS(=O)(=O)c2ccc(Br)cc2)o1` (stereo not given): 5.01 µM (active).
The same measure for `CCCCNC(=O)c1onc(CSc2ccccc2C)c1C(=O)O`: “inactive”; for `Cc1ccc(C)c(-c2nnc(OCC(=O)Nc3cc(C)on3)c3ccccc23)c1`: 12.6 µM (active); for `O=C(CCl)Nc1cccc(S(=O)(=O)NC2=NCCC2)c1`: 0.794 µM (active).
The same measure for `N#CC(C#N)=C1C=CC=CN1/C(=C\c1ccco1)C(=O)c1ccc(-c2ccccc2)cc1`: 12.6 µM (active); for `O=C(c1ccc(CS(=O)c2ccccc2Cl)o1)N1CCCCCC1` (stereo not given): 5.62 µM (active); for `COc1ccc(C(=O)CC(SCC(NC(C)=O)C(=O)O)c2ccc(Cl)cc2)cc1OC` (stereo not given): 11.2 µM (active).
In the case of `CCOC(=O)CNC(=O)C(Cc1ccccc1)NC(=O)OCc1ccccc1` (stereo not given) (Cbz-[ξF]-Gly-OEt), the Potency entry is “inactive”.
The same measure for `O=C(Nc1ccncc1)c1ccc(Cl)c(S(=O)(=O)N2CCCC2)c1`: 8.91 µM (active); for `CC1CCCCC1NC(=O)/C(C#N)=C/C=C/c1ccccc1[N+](=O)[O-]` (stereo not given): 4.47 µM (active).
The same measure for `COC(=O)/C(=C\c1cc(OC)c(OC)c(OC)c1)c1nc2ccccc2[nH]1`: 11.2 µM (active).
The same measure for `O=C(Nc1ccccc1SCC1CSc2nc3ccccc3c(=O)n21)c1ccccc1Cl` (stereo not given): 11.2 µM (active); for `Cc1[nH]c2ccccc2c(=O)c1C(=O)/C=C/c1ccccc1`: 3.55 µM (active); for `Cc1ccc(S(=O)(=O)N(Cc2ccccc2)c2ccccc2C(=O)Nc2ccccc2C(=O)NCc2ccco2)cc1`: 2.24 µM (active).
Consider `CCCCCCCCC[n+]1cccc2c3ccccc3ccc21`, for which the Potency was 0.158 µM (active).
With `OC(CN1C2=NCCN2c2ccccc21)c1ccc2c(c1)OCO2` (stereo not given), the Potency was 2.51 µM (active).
In the case of `Cc1onc(-c2c(Cl)cccc2Cl)c1C(=O)NC1CCCCC1`, the Potency is 11.2 µM (active).
The same measure for `COc1ccc(-c2nnc3ccc(SCC(=O)Nc4nc5ccc(C)cc5s4)nn23)cc1OC`: 0.158 µM (active); for `CSc1nc(C)c(C(=O)C[n+]2ccc(C)cc2)cc1C#N`: 14.1 µM (active).
With `CCCc1c(CC)c(=N)c2ccccc2n1C`, the Potency is 0.0316 µM (active).
For `COc1ccc(NC(=O)c2c(-c3c(Cl)cccc3Cl)noc2C)c(OC)c1` the value was 2.24 µM (active); for `CCn1nc(C)c(NC(=O)CC23CC4CC(CC(C4)C2)C3)c1C`, “inactive”.
The same measure for `O=C(/C(=C/c1ccc(Cl)cc1)c1nc2ccccc2[nH]1)c1ccccc1`: 1.26 µM (active).
For `Cc1cc(C(=O)N2CCCC(N3CCN(c4cccc(C(F)(F)F)c4)CC3)C2)c(C)o1` (stereo not given) the value was 10 µM (active); for `CCOC(=O)C(CC)(CC)C(=O)/C=C/c1ccc(Br)cc1`, 6.31 µM (active); for `CC1CCCC(NC(=O)c2cc(-c3ccncc3)nc3ccccc23)C1C` (stereo not given), 11.2 µM (active).
On to `CCOc1ccccc1NC(=O)/C(C#N)=C/c1cccnc1`, for which the Potency was 12.6 µM (active).
The same measure for `O=C(CSc1c2c(nc3ccccc13)CCCC2)NCc1ccco1`: “inactive”; for `Cc1ccn2c(NC3CCCC3)c(-c3ccccn3)nc2c1`: 3.16 µM (active).
`O=S(=O)(c1cccs1)N1CCN(c2ccnc3cc(Cl)ccc23)CC1`: the Potency is 4.47 µM (active).
For `CC(C)NC(=S)N/N=C/c1sc(N2CCCCC2)nc1-c1cccs1` the value was 5.01 µM (active); for `CCN(CC)S(=O)(=O)c1ccc(N2CCOCC2)c(NC(=O)C2CSC3(C)CCC(=O)N23)c1` (stereo not given), 5.62 µM (active); for `c1csc(CNc2ncnc3nc[nH]c23)c1`, 15.8 µM (active).
The same measure for `Cc1cc(C)c(NC(=O)c2cccc3c2C(=O)N(C2CCCCC2)C3)c(C)c1`: 7.94 µM (active).
For the molecule `O=c1cc(CSc2nc(NCc3ccccc3)c3ccccc3n2)nc2ccc(Cl)cn12`, the Potency is 3.55 µM (active).
The same measure for `CC(C)OCCCNc1ncnc2c1[nH]c1ccc(F)cc12`: 4.47 µM (active); for `COc1ccc(OC)c(C(=O)NC2CC(C)(C)Cc3c2cnn3-c2ccccc2)c1` (stereo not given): 11.2 µM (active); for `Cn1c(Cc2cccc3ccccc23)nnc1SCc1ccc([N+](=O)[O-])cc1`: 12.6 µM (active).
As for `COc1ccc2c(c1)c(C(=O)N/N=C/c1ccc(OC)c(OC)c1)c(C)n2C`, the Potency is 8.91 µM (active).
`Clc1ccc2nc(-c3ccccn3)c(Nc3ccc4c(c3)OCO4)n2c1`: the Potency is 10 µM (active).
The same measure for `O=C(C[n+]1ccccc1)Nc1ccc(Cl)c([N+](=O)[O-])c1`: 7.08 µM (active); for `COc1ccc(CCn2c(C(C)C)nc3c(c(=O)c4ccccc4n3C)c2=O)cc1`: 3.16 µM (active).
For `Cc1cc(C)n2nc(SCC(=O)N3CCN(c4ccc(F)cc4)CC3)nc2n1` the value was 12.6 µM (active).
For `Clc1cccc(OCCCCCN2CCOCC2)c1` the value was “inactive”.
As to `CC(C)(C)c1cc(C(=O)NNc2cccc(Cl)c2)n(Cc2ccccc2)n1`, the Potency is 10 µM (active).
As for `O=S(=O)(c1ccc(F)cc1)N1CCN(c2nc(-c3ccc(F)cc3)cs2)CC1`, the Potency was 11.2 µM (active).
For `COc1ccccc1OCC(=O)Nc1cc(Cl)ccc1Oc1ccccc1` the value was “inactive”.
In the case of `CC1CCN(CCNC(=O)C2CCN(S(=O)(=O)c3cccc4nsnc34)CC2)CC1`, the Potency was 7.94 µM (active).
The same measure for `COC(=O)c1ccc(CNCC(=O)Nc2ccc(C(=O)OC)cc2)cc1`: “inactive”.
The same measure for `COc1ccc2c(CC(=O)OCC(=O)Nc3cccc(S(N)(=O)=O)c3)coc2c1`: “inactive”; for `O=C(CSc1cccc2cccnc12)N/N=C/c1cccnc1`: 12.6 µM (active).
The same measure for `COC(=O)C(=Cc1ccccc1[N+](=O)[O-])C(=O)OC`: 3.98 µM (active).
As for `OC1(c2cccs2)CN(c2ccc(Cl)cc2)C2=[N+]1CCCC2` (stereo not given), the Potency is 6.31 µM (active).
The same measure for `CCCc1cc(=O)n2nc(N3CCC(C(=O)N4CCN(c5ccc(OC)cc5)CC4)CC3)sc2n1`: 10 µM (active); for `COc1ccc(CNn2c(-c3ccccc3F)nc3ccccc3c2=O)cc1OC`: 5.01 µM (active).
For `CCc1ccccc1Nc1nc(N)nc(COC(=O)CCNS(=O)(=O)c2ccccc2)n1` the value was 12.6 µM (active); for `COc1cc(C2Oc3ccccc3C=C2[N+](=O)[O-])cc(OC)c1OC` (stereo not given), 12.6 µM (active).
As to `O=S(=O)(c1ccc(OCc2ccc(Br)cc2)cc1)N1CCOCC1`, the Potency is 8.91 µM (active).
For `CSCCn1c(C(C)(C)C)cc(C(=O)O)c1C` the value was “inactive”.
The same measure for `C=C1C(=O)[C@@]23[C@H](O)C[C@@H]4C(C)(C)CC[C@H](O)[C@]4(C)[C@@H]2C[C@H](O)[C@@H]1[C@H]3O`: 14.1 µM (active); for `O=C(Nc1ccc(N2CCN(C(=O)c3ccco3)CC2)cc1)c1ccc(F)cc1`: 3.98 µM (active).
The same measure for `CCOC(=O)c1c(C)sc2c1N(C(=O)CCl)c1cc(Cl)ccc1S2`: 2 µM (active); for `CCC1CCCCN1CCCNC(=O)CNC(=O)c1nn(-c2ccc(OC)c(Cl)c2)c(=O)c2ccccc12` (stereo not given): 6.31 µM (active); for `NNc1nc(-c2ccccc2Cl)c2cc(Br)ccc2n1`: 11.2 µM (active).
As for `CSc1cccc(CN2CCC(Oc3cccc(C(=O)N4CCCC4)c3)CC2)c1`, the Potency was 12.6 µM (active).
For `S=c1[nH]nc(-c2ccccn2)n1/N=C/c1ccc(-c2ccccc2Br)o1` the value was “inactive”.
The same measure for `CC(Oc1cccc(Cl)c1)C(=O)Nc1cc(S(=O)(=O)N2CCOCC2)ccc1N1CCCCC1` (stereo not given): 3.98 µM (active); for `CCCCN(CCCNC(=O)c1ccc(CS(=O)(=O)c2ccc(OC)cc2)o1)Cc1ccccc1`: 5.01 µM (active).
The same measure for `O=C(CCN1C(=O)c2ccccc2C1=O)C1=NN[C@@H]2C(=O)N(c3ccc(F)cc3)C(=O)[C@H]12`: “inactive”; for `COCCNC(=O)CCCCCN1C(=O)CCC1=O`: “inactive”.
As for `CC(C)(C)OC(=O)[C@H](Cc1ccccc1)NC(=O)c1nc[nH]c1C(=O)N1CCN(C(=O)OC(C)(C)C)CC1`, the Potency was 12.6 µM (active).
The same measure for `CC1CCCCN1C(=O)COC(=O)c1cccc(NS(=O)(=O)c2ccccc2)c1` (stereo not given): “inactive”.
For `COc1ccc(/C=C/C(=O)c2ccc([N+](=O)[O-])o2)cc1OC` the value was 11.2 µM (active).
The same measure for `O=C(c1ccsc1)N1CCCC(N2CCN(c3cccc(C(F)(F)F)c3)CC2)C1` (stereo not given): 12.6 µM (active); for `Cc1cc(C)c2[nH]c(C(=O)N3CCC(n4nccc4NC(=O)C4CC4)CC3)c(C)c2c1`: 7.94 µM (active).
Turning to `O=C(N1CCOCC1)N1c2ccccc2Sc2ccccc21`, the Potency result is “inactive”.
For `O=C(Nc1ccc(N2CCN(C(=O)c3cccs3)CC2)cc1)c1ccc([N+](=O)[O-])o1` the value was 2.24 µM (active).
For `O=C(COC(=O)c1ccc(F)c(S(=O)(=O)N2CCOCC2)c1)Nc1ccc2[nH]c(=O)[nH]c2c1` the value was “inactive”; for `COc1cc(O)cc(O)c1C(=O)/C=C/c1ccccc1`, 11.2 µM (active); for `O=C(c1ccc(S(=O)(=O)Cc2ccccc2Cl)c([N+](=O)[O-])c1)N1CCOCC1`, 3.98 µM (active).
The same measure for `CC(=O)c1ccccc1OCC(O)CN1CCN(C(c2ccccc2)c2ccccc2)CC1` (stereo not given): 3.55 µM (active); for `COc1ccc(OC)c(NC(=O)c2ccccc2N(C)S(=O)(=O)c2ccc(C)cc2)c1`: 15.8 µM (active); for `CN(C)S(=O)(=O)c1cccc(NC(=O)CSc2cccc3cccnc23)c1`: 7.94 µM (active).
For the molecule `Cc1cccc(CCNC(=O)CNS(=O)(=O)c2ccc3nc(C)sc3c2)c1`, the Potency was 1.58 µM (active).

The values are drawn from PubChem BioAssay AID504848 (National Center for Advancing Translational Sciences (NCATS), 2011).
